Bioassay records (PubChem BioAssay)
SENP8 block-1: SENP8 protease inhibition; actives 1.2% (n = 330,000); inhibition, % at 10 µM; AID 2540; Q96LD8; purified SENP8, Z-RLRGG-aminoluciferin cleavage, luminescence; in the data active means inhibition above about 50%
SENP6 inh: SENP6 protease inhibition; Recombinant SENP6 catalytic domain, aminoluciferin luminescence; actives 1.8% (n = 330,000); AID 2599; inhibition, % at 10 µM;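 active means inhibition above about 50% at the single tested dose, limit read from the data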;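 further: plate controls were DMSO wells with enzyme for no effect and DMSO wells lacking enzyme for full effect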
SENP7 inh: inhibitors of human SENP7 protease. inhibition, % at 5 µM. Q9BQF6. actives 1.5% (n = 330,000). recombinant SENP7, Z-RLRGG-aminoluciferin luminescence, 40 min;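 active means inhibition above about 50% at the single test dose, limit read from the data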;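 further: plate controls were DMSO with enzyme for no effect and no enzyme buffer wells for full effect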
Target sequence (Q9BQF6 706-1050 limits assumed): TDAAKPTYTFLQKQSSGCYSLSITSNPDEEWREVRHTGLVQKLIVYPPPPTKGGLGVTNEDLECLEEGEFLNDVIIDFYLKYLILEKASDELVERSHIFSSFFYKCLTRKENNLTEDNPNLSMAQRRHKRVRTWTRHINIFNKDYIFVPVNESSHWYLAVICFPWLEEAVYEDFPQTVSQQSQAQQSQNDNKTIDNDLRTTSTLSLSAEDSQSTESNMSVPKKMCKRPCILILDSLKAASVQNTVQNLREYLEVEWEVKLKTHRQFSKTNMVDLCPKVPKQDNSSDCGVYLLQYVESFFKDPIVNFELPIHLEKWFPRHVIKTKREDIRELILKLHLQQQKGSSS
SENP8 block-2: inhibitors of human SENP8 protease; Q96LD8; recombinant SENP8, Nedd8 substrate fluorescence; inhibition, % at 20 µM; actives 0.64% (n = 360,000); AID 602440; in the data active means inhibition mostly above about 40%, no sharp cut-off; inactive means mostly below about 27%
Platelet DG rel: modulates dense granule release in human platelets; human platelet-rich plasma, SFLLRN dense granule ATP release, luminescence; inhibition, %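 (compounds screened at 7.5 µM in platelet-rich plasma)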; actives 0.22% (n = 300,000); AID 1663;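 active means mean replicate score, as percent of positive control, at or above 50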
SENP8 conf: confirmation of human SENP8 protease inhibitors; actives 40% (n = 6,200); inhibition, % at 12.5 µM; Recombinant SENP8, Z-RLRGG-aminoluciferin luminescence, 60 min; shares compounds with SENP7 inh;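 active means mean inhibition across replicates above about 50%, limit read from the data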
SENP6 confirm: confirmation of human SENP6 protease inhibitors; actives 58% (n = 6,200); shares compounds with SENP7 inh; recombinant SENP6, Z-RLRGG-aminoluciferin luminescence; inhibition, % at 12.5 µM; AID 488915
SENP7 conf: human SENP7 inhibition, confirmed; shares compounds with SENP7 inh; recombinant SENP7, Z-RLRGG-aminoluciferin luminescence, 40 min; inhibition, % at 12.5 µM; actives 69% (n = 6,200)
Casp3 SENP sel: caspase-3 inhibition (SENP selectivity assay); shares compounds with SENP7 inh; purified caspase-3, Z-DEVD-aminoluciferin luminescence, 60 min; inhibition, % at 12.5 µM; actives 60% (n = 6,200); AID 488918;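 active means mean inhibition above about 50%, limit read from the data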;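 further: plate controls were enzyme with DMSO for no effect and wells without caspase-3 for full effect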
Target sequence (P42574 28-227 limits assumed): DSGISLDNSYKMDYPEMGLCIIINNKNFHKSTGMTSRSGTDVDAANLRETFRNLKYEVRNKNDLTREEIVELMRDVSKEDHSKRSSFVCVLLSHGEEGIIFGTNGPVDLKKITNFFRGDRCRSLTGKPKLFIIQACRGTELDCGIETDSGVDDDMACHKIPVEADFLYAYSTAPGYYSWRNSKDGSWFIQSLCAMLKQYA
Luc interf: luminescence interference (SENP counter-screen). actives 39% (n = 6,200). AID 488919. Pre-incubated SENP8/Z-RLRGG-aminoluciferin, luciferase luminescence interference. shares compounds with SENP7 inh. inhibition, % at 12.5 µM;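 active means mean inhibition above about 50% when retested at one dose, limit read from the data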;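 further: plate controls were DMSO wells with completed reaction for no effect and substrate without enzyme for full effect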
An asterisk follows results filed as active; x = no result given. Sampled rows, rich in hits. Any-hit rate of the full collection: about 2.4%.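 How the source made its calls, unless noted: active means mean inhibition above about 50% in the one-dose retest (limit read from the data); inactive means the rest.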

SMILES | SENP8 block-1 | SENP6 inh | SENP7 inh | SENP8 block-2 | Platelet DG rel | SENP8 conf | SENP6 confirm | SENP7 conf | Casp3 SENP sel | Luc interf
Brc1cccc(-c2nc(-c3ccncc3)no2)c1 | 50 | 70* | 72* | 5 | 7 | 27 | 54* | 64* | 59* | 26
O=C(N=C1SC2CS(=O)(=O)CC2N1c1ccc(F)cc1)C1CC1 (centres undefined) | -14 | -12 | -1 | -2 | -13 | x | x | x | x | x
Clc1cccc(-c2cc3nc4c(c(NCc5ccco5)n3n2)CCCC4)c1 | 53* | 81* | 26 | -266 | -16 | -4 | 8 | 3 | 7 | 4
CCOC(=O)c1c(C)[nH]c(C(=O)OCC(=O)NCc2ccccc2)c1C | 3 | -9 | 5 | -17 | x | x | x | x | x | x
COc1ccc(C(=O)Nc2ccc(NC(=O)c3ccccn3)cn2)cc1 | -13 | -13 | 11 | -7 | 3 | x | x | x | x | x
Cc1cc(C)c(C)c(OCCN2CC(C)OC(C)C2)c1 (centres undefined) | 4 | 4 | 4 | 10 | 7 | x | x | x | x | x
O=C(COC(=O)CC1CC2CCC1C2)Nc1cccc(S(=O)(=O)NC2=NCCCCC2)c1 (centres undefined) | -6 | 2 | -1 | 20 | -6 | x | x | x | x | x
O=C(CSc1n[nH]c(-c2ccncc2)n1)Nc1ccc(Cl)c(C(=O)O)c1 | 3 | -12 | 3 | 5 | -2 | x | x | x | x | x
CC(=O)Nc1ccc(NC(=O)C(C)OC(=O)CNS(=O)(=O)c2ccc(Br)cc2Cl)cc1 (centres undefined) | -1 | 2 | 8 | 7 | 22 | x | x | x | x | x
Cc1cc(C(=O)O)ccc1N/C=C1\CCCC(C)C1=O (centres undefined) | 77* | 79* | 27 | -44 | -2 | 9 | 89* | 99* | 62* | 88*
O=c1[nH]c2ccccc2nc1/C=C/c1ccc(F)cc1 | 59* | 64* | 55* | -399 | 2 | 26 | 26 | 23 | 19 | 10
N#Cc1ccc(NC(=O)c2cc(-c3cccs3)on2)cc1 | 2 | 58* | 8 | -33 | 0 | -24 | -18 | -12 | -11 | -8
C(=N\Nc1nc2ccccc2s1)/c1cccs1 | 89* | 95* | 93* | -44 | -1 | 37 | 88* | 100* | 71* | 82*
O=C(Nc1sc2c(c1C(=O)O)CCCCC2)c1ccco1 | 93* | 97* | 88* | -134 | -3 | 96* | 97* | 101* | 96* | 95*
Oc1c(Br)cc(/C=N/Nc2ccc(Cl)nn2)cc1Br | -13 | -4 | -2 | 0 | 17 | x | x | x | x | x
O=C(/C=C/c1cn(CC(O)CN2CCCCC2)c2ccccc12)c1ccccc1 (centres undefined) | x | x | x | -234 | 0 | x | x | x | x | x
CCCn1c(SCC(=O)c2[nH]c(C)c(C(C)=O)c2C)n[nH]c1=O | 1 | -8 | -1 | 20 | 27 | x | x | x | x | x
Cc1cccc(C(=O)O/N=C(\N)c2ccccn2)c1 | 91* | 97* | 98* | 11 | 26 | 94* | 95* | 100* | 96* | 93*
Cc1ccc(N2C(=O)c3ccc(N)cc3C2=O)cc1C | 40 | 65* | 51* | -88 | 14 | 63* | 60* | 86* | 54* | 63*
COc1cccc(-c2noc(-c3cccs3)n2)c1 | 88* | 92* | 94* | 1 | 11 | 41 | 95* | 102* | 88* | 85*
O=C(O/N=C/C1=C(Cl)c2ccccc2CC1)c1ccc(F)cc1 | -11 | -15 | 64* | -2 | -1 | 10 | 13 | 17 | 31 | 2
CCOc1ccc(C(=O)CC(C(=O)O)N2CCCCC2)cc1 (centres undefined) | -3 | 3 | 4 | 10 | x | x | x | x | x | x
COc1ccc(C(=O)Nc2nc3ccccc3s2)cc1OC | 6 | 21 | 15 | -102 | -1 | x | x | x | x | x
CSc1nsc2nc(=O)c(/C=C3\C=Nc4ccccc43)c(N)n12 | 72* | 86* | 39 | -7 | 10 | 69* | 72* | 92* | 41 | 76*
Cc1ccc(C(=O)Nc2ccc3nccnc3c2)cc1 | 51* | 67* | 73* | -396 | 9 | 56* | 55* | 87* | 83* | 27
SMILES | SENP8 block-1 | SENP6 inh | SENP7 inh | SENP8 block-2 | Platelet DG rel | SENP8 conf | SENP6 confirm | SENP7 conf | Casp3 SENP sel | Luc interf
COc1ccc(/C=N/Nc2nccnc2Cl)c(OC)c1 | 91* | 93* | 98* | -161 | 54* | 96* | 97* | 103* | 98* | 95*
Cc1cc(C)c(NC(=O)CSc2nnc(-c3ccncc3)n2Cc2ccco2)c(C)c1 | -7 | -27 | 70* | 11 | 3 | 7 | 8 | 1 | 4 | 2
O=C(/C=C/c1ccc(O)cc1)c1ccccc1 | 95* | 1 | 93* | -43 | 72* | 15 | 99* | 103* | 92* | 98*
O=C1CCCN1CCC(=O)N1CCCC(CO)(Cc2ccccc2)C1 (centres undefined) | -9 | -8 | 10 | 6 | -17 | x | x | x | x | x
O=C1S/C(=C\c2ccc(O)c([N+](=O)[O-])c2)C(=O)N1c1ccccc1Cl | -8 | -8 | -9 | 28 | 0 | x | x | x | x | x
CC(=O)Nc1ccc(/C=N/Nc2nc3ccccc3s2)cc1 | x | x | x | -405 | 29 | x | x | x | x | x
Cc1cc(C)c2c(n1)SCC(=O)N2CC(=O)Nc1cc(F)ccc1F | -1 | -6 | -5 | 12 | -5 | x | x | x | x | x
COc1ccc(NC(=O)N2CCCC(C(=O)NCCc3ccccc3)C2)cc1 (centres undefined) | -8 | -16 | -1 | 10 | -5 | x | x | x | x | x
Clc1c(Cl)c(Cl)c2n[nH]nc2c1Cl | -8 | -27 | 0 | 0 | -17 | x | x | x | x | x
COc1cccc2sc3cc(NCc4ccc5c(c4)OCO5)ccc3c(=O)c12 | 14 | 11 | 58* | -487 | x | 2 | 2 | 3 | 15 | 12
CCn1c(CSc2nc3ccccc3n2C)nc2ccccc21 | -4 | -32 | 9 | -7 | 2 | x | x | x | x | x
NC(=O)c1ccccc1NC(=O)/C=C/c1ccc(Cl)cc1 | 22 | 51* | 63* | 3 | -10 | 1 | 17 | 89* | 66* | 18
O=Cc1cn(CC(=O)N2CCCCC2)c2ccccc12 | -2 | -6 | -6 | 20 | 3 | x | x | x | x | x
CC1=NN(C(N)=S)C(=O)C1N=Nc1ccccc1C (centres undefined) | 75* | -2 | 48 | 35 | 0 | 31 | 41 | 58* | 70* | 23
Cc1nc(C)c(C(=O)N/N=C/c2cn(C)c3ccccc23)s1 | 0 | 11 | 10 | -34 | 2 | x | x | x | x | x
CN=C1S/C(=C\c2ccc(N3CCCC3)c(F)c2)C(=O)N1C | 12 | 73* | 71* | -61 | 4 | 2 | 6 | 20 | 29 | 1
